Measured values from the supplement of paper PMC6555819.

These sequences were tested on RXRa DBDmut IVT, anti-RXR (DBD mutation: RXRa K156A/R161A, NR concentration 90 nM) (assay: PBM binding z-score (relative to random genomic background probes); higher = stronger binding; sequences stand for … in GC…GCGATTGACAGCGTAGAATGAAGG).
Procedure, shortened: (§1)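 Random background probes are the reference for binding z-scores. These scores derive from regression-normalized fluorescence on custom Agilent 4×180K protein-binding microarrays incubated 1 h with ligand-free nuclear receptor dimers. Binding was detected with antibodies against each partner (one per run).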

Going from CATACAGGGTCAGCTAGGCCAGAGTGGGGACGGC to CGTCCAAGGTCAAATGTCAGTGAAGAGATGACGG, the PBM binding z-score rises from 1.4 to 3.82.

Going from ATATGTAGGTTACATCCGGCTCATTCAGGCTATG to CCTTACGGGTCAAGGTTAGAGCACGGGTGGTACG, the PBM binding z-score falls from 0.846 to -0.0809.

First: AGAATGAGGTTATTCAGATCAGGGAATTGCGGTC
Second: AGAACGAGGGCAATGAGATGATAGCACGGGTGGC
The PBM binding z-score of the first is higher: 2.35 for the first, 1.59 for the second.

First: CATAGAGGGTCAGCTAGGCCAGAGTAGGGACGGC
Second: CCTATTAGTTGACCATAAAGGCAACCGAAGCTCG
The PBM binding z-score of the first is lower: 0.356 for the first, 0.578 for the second.

Going from TGAATGAGGTTAAAGATCAGGCAACGTGGCGTCG to CGCCCAAGGTCAAGGTCAGTGAAAGAGACTCGAA, the PBM binding z-score rises from 1.02 to 3.25.

Compared with GCTAGCAGGTCATTTGGGTCACTCAATGACGGGC, ATCTCTAGGTAAAGATAGGTCAGTGAATGCAAAT is lower in PBM binding z-score: 2.82 for the first, 0.189 for the second.

First: CCAGACAGGTGCAAGGTAACTCAGTCTGGTACGC
Second: AGTCAAAGTTCAGGACCAGGTAACGTAAAGCACG
The PBM binding z-score of the first is lower: 0.584 for the first, 2.84 for the second.

Compared with GCAGACAGGTGAAACGCAGGTACCTCAGGGTGGC, CATCCAGGGTCAGCTAGGCCAGAGTAGGGACGGC is higher in PBM binding z-score: -0.949 for the first, 1.35 for the second.

Going from TGAATGTGGTTAAAGATCAGGGAACGTGGCGTCG to TCTAGTTGGTCACGGAGGCCACACACGACGGGTA, the PBM binding z-score rises from -0.526 to 0.633.

Compared with TTACCATGGTGAAAGGTCGTTGATGCACGCCTTG, TCTAATTGGTCAAAGGTCACACACTCGAAATGCG is higher in PBM binding z-score: 0.434 for the first, 2.51 for the second.

Compared with GCGACTGGGGCATAGCAGGTTACCATAAGGTTGG, CCTAGCAGGCCAATCTTGGTCACTCAAGGCTTGA is higher in PBM binding z-score: -0.432 for the first, -0.0196 for the second.

Compared with TCATATACGTAAACAGGTGAAAGTCCGTAAGTTA, CCTACTGGCCCATTCAGAGGTCATTGATCATATG is lower in PBM binding z-score: 1.91 for the first, 0.948 for the second.

Compared with ATCTCTAGGTAACAAGTTCAGTTAAAGAGAGGAC, GCTAGCAGGCCCTTTGGGTCACTCAATGACGGGC is lower in PBM binding z-score: 0.748 for the first, -0.714 for the second.

Compared with ACTAGCAGGCCAAGTTTGGGTCACTCAAACAAAG, ACAGACAGGTGATGAAGGAAACTCAGGCTATCAT is higher in PBM binding z-score: -0.26 for the first, -0.0618 for the second.

Compared with ATCTCTAGGTACCAAGTTCAGTGAAAGAGAGGAC, GCGACTGGGGCATCAGCAGGTCACCATAACTTAA is lower in PBM binding z-score: 1.27 for the first, -0.121 for the second.

Going from TCTATTAGTTGATTAGGGCTACCGAAACAGCGGA to ACTAGTTGGTCAGCAGAGGTCACACACAATTCGG, the PBM binding z-score rises from 0.904 to 1.14.

First: ATTGAAAGGTCGAAGGTGAGTATACCCACCCGAA
Second: TCTAGCAGGCCAGAGGGTCACGCAAGAGGTACGG
The PBM binding z-score of the first is higher: 1.26 for the first, -0.273 for the second.

First: TCTAGTTGGTCAAAGGTCGCACACTCGAAATGCG
Second: GCTGCTAGGTCAACTGATGGTCAGCTCAAGCTCG
The PBM binding z-score of the first is lower: 1.27 for the first, 1.62 for the second.

Compared with CGCCAAAGTTCAACTAAGGTAACGTAAAGCACGC, TCAGACAGGTGAAGTTAACTCAGGTACGCAGTCG is lower in PBM binding z-score: 4.67 for the first, 1.33 for the second.

In the case of ATATGTAGGTTAAGGGTCATACAGGTTGGTTCGC, the PBM binding z-score is reported as 2.4.

What follows are sequences tested on RXRa homodimer (NR concentration 180 nM) in the same assay as above.
Procedure, shortened: as §1

Going from CATACAGGGTCAGCTAGGCCAGAGTGGGGACGGC to CGTCCAAGGTCAAATGTCAGTGAAGAGATGACGG, the PBM binding z-score rises from 4.23 to 6.77.

Going from ATATGTAGGTTACATCCGGCTCATTCAGGCTATG to CCTTACGGGTCAAGGTTAGAGCACGGGTGGTACG, the PBM binding z-score rises from 0.829 to 4.97.

First: AGAATGAGGTTATTCAGATCAGGGAATTGCGGTC
Second: AGAACGAGGGCAATGAGATGATAGCACGGGTGGC
The PBM binding z-score of the first is higher: 2.13 for the first, 0.713 for the second.

Compared with CATAGAGGGTCAGCTAGGCCAGAGTAGGGACGGC, CCTATTAGTTGACCATAAAGGCAACCGAAGCTCG is lower in PBM binding z-score: 3.3 for the first, 0.337 for the second.

Going from TGAATGAGGTTAAAGATCAGGCAACGTGGCGTCG to CGCCCAAGGTCAAGGTCAGTGAAAGAGACTCGAA, the PBM binding z-score rises from 3.63 to 6.2.

Compared with GCTAGCAGGTCATTTGGGTCACTCAATGACGGGC, ATCTCTAGGTAAAGATAGGTCAGTGAATGCAAAT is lower in PBM binding z-score: 4.23 for the first, 1.2 for the second.

Going from CCAGACAGGTGCAAGGTAACTCAGTCTGGTACGC to AGTCAAAGTTCAGGACCAGGTAACGTAAAGCACG, the PBM binding z-score rises from 0.00435 to 2.91.

First: GCAGACAGGTGAAACGCAGGTACCTCAGGGTGGC
Second: CATCCAGGGTCAGCTAGGCCAGAGTAGGGACGGC
The PBM binding z-score of the first is lower: 0.343 for the first, 4.41 for the second.

First: TGAATGTGGTTAAAGATCAGGGAACGTGGCGTCG
Second: TCTAGTTGGTCACGGAGGCCACACACGACGGGTA
The PBM binding z-score of the first is lower: 0.126 for the first, 1.06 for the second.

Compared with TTACCATGGTGAAAGGTCGTTGATGCACGCCTTG, TCTAATTGGTCAAAGGTCACACACTCGAAATGCG is higher in PBM binding z-score: 3.19 for the first, 8.16 for the second.

Going from GCGACTGGGGCATAGCAGGTTACCATAAGGTTGG to CCTAGCAGGCCAATCTTGGTCACTCAAGGCTTGA, the PBM binding z-score falls from 0.456 to -0.417.

Going from TCATATACGTAAACAGGTGAAAGTCCGTAAGTTA to CCTACTGGCCCATTCAGAGGTCATTGATCATATG, the PBM binding z-score rises from 0.88 to 3.56.

First: ATCTCTAGGTAACAAGTTCAGTTAAAGAGAGGAC
Second: GCTAGCAGGCCCTTTGGGTCACTCAATGACGGGC
The PBM binding z-score of the first is higher: 0.837 for the first, 0.498 for the second.

Going from ACTAGCAGGCCAAGTTTGGGTCACTCAAACAAAG to ACAGACAGGTGATGAAGGAAACTCAGGCTATCAT, the PBM binding z-score falls from 0.865 to 0.38.

Going from ATCTCTAGGTACCAAGTTCAGTGAAAGAGAGGAC to GCGACTGGGGCATCAGCAGGTCACCATAACTTAA, the PBM binding z-score rises from 0.546 to 2.14.

Compared with TCTATTAGTTGATTAGGGCTACCGAAACAGCGGA, ACTAGTTGGTCAGCAGAGGTCACACACAATTCGG is higher in PBM binding z-score: 0.363 for the first, 5.43 for the second.

First: ATTGAAAGGTCGAAGGTGAGTATACCCACCCGAA
Second: TCTAGCAGGCCAGAGGGTCACGCAAGAGGTACGG
The PBM binding z-score of the first is higher: 5.43 for the first, 4.06 for the second.

Compared with TCTAGTTGGTCAAAGGTCGCACACTCGAAATGCG, GCTGCTAGGTCAACTGATGGTCAGCTCAAGCTCG is lower in PBM binding z-score: 5.6 for the first, 2.96 for the second.

Going from CGCCAAAGTTCAACTAAGGTAACGTAAAGCACGC to TCAGACAGGTGAAGTTAACTCAGGTACGCAGTCG, the PBM binding z-score falls from 4.49 to 0.838.

With ATATGTAGGTTAAGGGTCATACAGGTTGGTTCGC the PBM binding z-score was 6.23.
